# Vaccinia mCherry: vaccinia inhibition (mCherry reporter); Vaccinia virus mCherry reporter infection, fluorescence; Potency, µM (top dose mostly 36.5 µM), without a hit: at the highest dose activity change, negative = inhibition, usual class: inhibitors; 310,000 compounds, 0.63% hits; AID 720579; calls by dose curve; tested in A549 cells; further: potency means the concentration at half of the fitted maximal effect; nearly all actives have a fitted effect of over 35% in size
# Vaccinia Venus: vaccinia inhibition (Venus reporter); Vaccinia virus Venus reporter expression, fluorescence; Potency, µM (titrated, usually from 36.5 µM), inactives show top-dose activity change, negative = inhibition, usual class: inhibitors; 330,000 compounds, 0.46% hits; AID 720580; calls by dose curve; tested in A549 cells; further: potency means the concentration at half of the fitted maximal effect; nearly all actives have a fitted effect of over 30% in size
# FMDV antiviral: blocks foot and mouth disease virus. FMDV antiviral cell-based qHTS. Potency, µM (series often up to 57.9 µM), for inactives: top-dose activity change, negative = inhibition, usual class: inhibitors. 410,000 compounds, 1.2% hits; calls by dose curve; tested in HEK293T cells; further: read-out not given here; potency means the concentration at half of the fitted maximal effect; nearly all actives have a fitted effect of over 45% in size
# HCMV inh: inhibitors of human cytomegalovirus | HFF cells, HCMV-luciferase reporter, 72 h; hits give low values | activity change, negative = inhibition, % at 57.5 µM | 410,000 compounds, 4.5% hits; in the data active means activity change below about -60%; inconclusive means no clear call, values can overlap the other calls; inactive means above about -39%
#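 After 16 h attachment at 37C, HFF cells received test compound and HCMV-luciferase (1 PFU/cell); reporter luminescence read 72 h later, data normalized against buffer-only and known inhibitor Salinomycin.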
# FBPA Giardia inh: Giardia lamblia aldolase inhibition; A8B2U2; purified Giardia FBPA; Potency, µM (titrated, usually from 59.6 µM), for inactives: at the highest dose activity, negative = inhibition, most hits filed as inhibitors; 290,000 compounds, 0.71% hits; AID 2451; further: potency means the concentration at half of the fitted maximal effect; nearly all actives have a fitted effect of over 55% in size
# Target sequence (A8B2U2 whole entry, looked up): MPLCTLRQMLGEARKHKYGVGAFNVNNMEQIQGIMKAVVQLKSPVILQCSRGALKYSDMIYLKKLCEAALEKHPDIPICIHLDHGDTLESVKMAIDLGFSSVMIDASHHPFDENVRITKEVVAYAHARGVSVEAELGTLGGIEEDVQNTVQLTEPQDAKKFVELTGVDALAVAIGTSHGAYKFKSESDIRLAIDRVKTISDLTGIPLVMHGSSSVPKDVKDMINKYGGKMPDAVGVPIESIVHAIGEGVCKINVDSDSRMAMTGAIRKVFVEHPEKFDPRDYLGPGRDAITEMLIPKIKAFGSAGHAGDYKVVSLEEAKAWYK
#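 40 nM FBPA preincubated 10 min at RT with compound (up to 57.5 uM final), then substrate plus GAPDH/TPI/NAD/arsenate coupling and diaphorase/resazurin added. Fluorescence read after 20 min at RT, 525/598 nm.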
# HCV inhibitor: HCV inhibition; Huh7.5.1 HCVcc-Cre infection, luciferase reporter, 44 h; Potency, µM (titrated, usually from 41.8 µM), for inactives: at the highest dose activity change, negative = inhibition, usual class: inhibitors; 340,000 compounds, 3.4% hits; AID 651820; further: potency means the concentration at half of the fitted maximal effect
#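 A cell-based infection assay in which seeded cells (1,000 per well) receive test compound after 4 h, are inoculated with HCVcc-Cre at approximately 0.5 moi, and are incubated 44 h before luminescence detection.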
# Numbers without * were called inactive; i = inactive; u = inconclusive; x = no result shown; [ ] = remark or other dose. Compounds with a hit are over-represented: about 7.5% of the library has one in this group of screens. Unless noted, the call rests on the fitted dose curve; in most records, active means well fitted curve in the direction sought with a large enough effect; inconclusive means small, poorly fitted or top-dose-only effect, or another doubt; inactive means no such curve, though single readings can be large; an effect the other way counts as inactive or inconclusive. On the % scale 0 is the no-effect control and ±100 the full control effect.
SMILES,Vaccinia mCherry,Vaccinia Venus,FMDV antiviral,HCMV inh,FBPA Giardia inh,HCV inhibitor
COCCn1c(C)cc(C2=NNC(=Nc3ccc(Cl)cc3Cl)SC2)c1C,x,x,5%,-21,-2%,-12%
OC(CNc1nc(C(F)(F)F)nc2ccccc12)c1ccccc1 (stereo not given),3%,-17%,-22%,-66*,x,u
O=C(C1CC12CCN(Cc1cccc3cccnc13)CC2)N1CCN(Cc2cccs2)CC1 (stereo not given),-11%,-5%,-9%,x,x,x
CCc1ccc(-n2nc(C)c3c(C(=O)Nc4ccc(Cl)cc4)cc(C)nc32)cc1,9%,11%,u,12,x,x
O=C(C1CC1)N1CCc2cc(S(=O)(=O)N3CCCc4ccccc43)ccc21,u,-26%,0%,-68*,-1%,-6%
COc1cc(C(=O)NC2CCN(C)CC2)ccc1Nc1ncc2c(n1)N(C1CCCCC1)CCC(=O)N2C,u,u,31%,u,x,1.8µM*
C/C(CCc1ccccc1)=N\NC(=S)NCCc1ccccc1,u,-10%,12%,-31,23%,-18%
COCCNc1nc(-c2ccccc2OC)nc2ccccc12,x,x,-3%,x,-4%,x
Nc1nc2n[nH]nc2c(=O)[nH]1,u,u,-6%,-96*,u,u
CCC(C(=O)NC1CCCCCC1)n1nc(C)c2c(C)n(-c3ccccc3)nc2c1=O (stereo not given),i,-14%,2%,-40,x,u
COC(=O)C1=C(C(=O)OC)[C@]2([C@H]3C/C=C\CN[C@@H](Cc4ccccc4)C(=O)N3Cc3ccccc3)C=C[C@H]1O2,-11%,-27%,x,x,x,x
COc1ccc(S(=O)(=O)NCCc2cn3ccsc3n2)cc1,-11%,-10%,21%,u,x,x
O=C1C=C(N2CCCCC2)c2ccccc2C1=O,u,u,22µM*,-97*,x,7.1µM*
CCCc1ccc(C2Sc3ccccc3NC3=C2C(=O)c2ccccc23)cc1 (stereo not given),-10%,-7%,-9%,-93*,x,x
COc1ccc(C(=O)NCCC(=O)N2CCC3(CC2)NCCc2[nH]cnc23)cc1,i[7.34 µM],0%[7.34 µM],-10%,0,x,3%
Cc1ccc(NC(=O)C(OC(=O)c2cc(C)oc2C)c2ccccc2)cc1 (stereo not given),-2%,-12%,16%,-61*,2%,-6%
CNC(=S)NNC(=O)c1cc(C(C)(C)C)nn1Cc1ccc(F)cc1,-13%,4%,-7%,0,-1%,6%
O=C(COc1ccccc1-c1ccccc1)N/N=C/c1ccncc1,-14%,-14%,u,-38,4%,u
COC(=O)c1ccc(CS(=O)(=O)c2ccc(C)cc2)o1,x,x,-8%,7,-3%,3%
CCCc1cc(=O)oc2cc(OCC(=O)NCCc3c[nH]c4ccc(OC)cc34)ccc12,-7%,-1%,-22%,-5,-11%,18µM*
CC(=O)/C(C#N)=C1\NC(=O)C(Cc2ccc(F)cc2)S1 (stereo not given),-16%,86%,-6%,-83*,8%,-4%
CCC(=O)N1c2ccccc2CC1C(=O)NCc1ccc(OC(C)C)cc1 (stereo not given),-20%,-13%,u,-7,x,x
Cn1c(=O)c2sccc2n2c(CCCC(=O)Nc3ccc(Oc4ccccc4)cc3)nnc12,-5%,-13%,u,-65*,x,x
O=C(CCn1cnc2ccccc2c1=O)Nc1ccc(Cl)c(Cl)c1,x,x,-14%,-74*,7%,-9%
Nc1c(C(=O)NCc2ccco2)c2nc3ccccc3nc2n1CCN1CCOCC1,x,x,-21%,-94*,-24%,8%
Cc1nc2ccc(-c3nc4cc(N)ccc4o3)cc2[nH]1,i,-13%,0%,46,1%,10µM*
COc1ccc(OC)c(CCNc2nc3cnc(-c4ccccc4Oc4ccccc4)cc3n2C)c1,x,x,x,-15,x,x
COC(=O)c1ccccc1NC(=O)CCn1c(=O)oc2ccccc21,-13%,-8%,-2%,22,x,-13%
CC(=O)/C(C#N)=C1\NC(=O)C(Cc2ccc(C)c(C)c2)S1 (stereo not given),16µM*,95%,9%,-95*,28%,6%
Cc1cc2nc(/C=C/c3cccnc3)[nH]c2cc1C,x,x,50%,-92*,-5%,-7%
